Source: PubChem BioAssay AID504444 (National Center for Advancing Translational Sciences (NCATS), 2011)
“And” between values parts separate entries of the source, which are not always exact repeats. Equal values may be shown once. The whole screen tested about 360,000 compounds, of which about 7,500 (2.1%) were called active. Roughly 20% stayed inconclusive and do not appear here. The call rests on the fitted dose curve; in most records, active means well fitted inhibition curve with a large enough effect; inconclusive means small, poorly fitted or top-dose-only effect, or effect the other way; inactive means flat fitted curve, though single readings scatter. Only a selection was taken, and actives are over-represented in it overall. A structure can be active in one record and inactive in another.
On the % scale 0 is the no-effect control and ±100 the full control effect; potency means the concentration at half of the fitted maximal effect.

Experiment: Nrf2 qHTS screen for inhibitors; further: nearly all actives have a fitted effect of over 60% in size
Conditions: A549 ARE-Fluc reporter, luciferase luminescence, 18-24 h; series mostly up to 46 µM; activity change, negative = inhibition: at the top concentration
Method in brief: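 Two sequential reads on A549 ARE_Fluc cells exposed to compound for 18-24 h: a CellTiter-Fluor fluorescence read for viability, then a luciferase luminescence read for Nrf2/ARE activity.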
In the case of `COc1cccc(CNC(=O)c2ccc3c(c2)N(Cc2ccc(C(F)(F)F)cc2)C(=O)c2ccccc2S3)c1OC`, the “activity change, negative = inhibition” value was -2.78% (inactive).
With `Cc1ccc(C)n1-c1nnc(N2CCC(C(=O)NCc3ccc(F)cc3)CC2)s1` the “activity change, negative = inhibition” value was 0.0316% (inactive).
In the case of `CCOC(=O)C1=C(CN2CCCCCC2)NC(=O)NC1c1cccc([N+](=O)[O-])c1` (stereo unspecified), the “activity change, negative = inhibition” value was 21.8% (inactive).
For `CCOC(=O)N1CCc2c(sc3c2c(=O)n(-c2ccc(CC)cc2)c(=O)n3C)C1`, the “activity change, negative = inhibition” value was -7.99% (inactive).
In the case of `CN(C)c1ccc(C(=O)NCC(=O)OC(C(=O)Nc2cc(C(F)(F)F)ccc2Cl)c2ccccc2)cc1` (stereo unspecified), the “activity change, negative = inhibition” value was 6.05% (inactive).
For `CCn1c2ccccc2c2cc(NC(=O)COC(=O)c3cc(S(=O)(=O)N4CCCCC4)ccc3Cl)ccc21`, the “activity change, negative = inhibition” value was -25.8% (inactive).
In the case of `COc1cc(/C=N/NC(=O)Nc2ccccc2)ccc1OCCOc1ccccc1C`, the Potency was 14.6 µM (active).
With `Cc1ccc(C(=O)Oc2coc(CSc3nnc(NC(=O)c4cccs4)s3)cc2=O)cc1C` the Potency was 14.6 µM (active).
For `CCC(C)(C)c1ccc(Oc2ccc(NC(=O)COC(=O)C3=COCCO3)cc2)cc1`, the Potency was 8.2 µM (active).
For `CCOc1cc(C(=O)N(Cc2ccccc2)c2ccc(C)cc2)ccc1OCC(=O)N1CCOCC1`, the “activity change, negative = inhibition” value was -7.76% (inactive).
With `Cc1oc2ncnc(N3CCCCC3)c2c1C(=O)N1CCN(c2cccc(Cl)c2)CC1` the “activity change, negative = inhibition” value was 5.11% (inactive).
With `C/C(=N\OCC(=O)O)c1ccc(Cl)cc1` the “activity change, negative = inhibition” value was 1.65% (inactive).
In the case of `Cc1ccccc1Nc1nn2c(=O)c3ccc(C(=O)NCCc4ccc(Cl)cc4)cc3nc2s1`, the “activity change, negative = inhibition” value was -7.63% (inactive).
For `COc1ccccc1-c1oc2ccccc2c1C#CCCCCO`, the “activity change, negative = inhibition” value was 2.63% (inactive).
For `CCC(=O)NC(Nc1nc2ccc(C)cc2s1)(C(=O)OC)C(F)(F)F` (stereo unspecified), the “activity change, negative = inhibition” value was 4.39% (inactive).
With `CN(C)CCNC(=O)Nc1cccc(Cl)c1Cl` the “activity change, negative = inhibition” value was -2.8% (inactive).
With `COc1ccc(NC(=O)C2CCCN(S(=O)(=O)c3cccc4cccnc34)C2)cc1OC` (stereo unspecified) the “activity change, negative = inhibition” value was -26.2% (inactive).
With `CCOC(=O)/C(C#N)=C/c1ccc(N2CCCCC2)cc1` the “activity change, negative = inhibition” value was 27.1% (inactive).
In the case of `O=C(Nc1ccc(OC(F)(F)F)cc1)C1CCCN(S(=O)(=O)c2ccc(Br)s2)C1` (stereo unspecified), the “activity change, negative = inhibition” value was -12.6% (inactive).
For `Cc1ccc(-n2cnc3ncnc(-c4ccccc4)c32)cc1`, the “activity change, negative = inhibition” value was -5.91% (inactive).
In the case of `COc1ccc(C(=O)NCC(=O)N/N=C/c2ccc([N+](=O)[O-])s2)cc1OC`, the Potency was 25.9 µM (active).
With `CCOC(=O)c1c(-c2ccccc2)oc2cc(Br)c(O)c(C=O)c12` the Potency was 20.6 µM (active).
With `CC(C)OCCCNC(=O)c1cc(Sc2ccc(F)cc2)nc2ccccc12` the “activity change, negative = inhibition” value was -13.6% (inactive).
With `N#C/C(=C\C1=C(N2CCOCC2)C(=C\c2ccccc2)/CC1)C(=O)Nc1ccccc1F` the “activity change, negative = inhibition” value was -14.6% (inactive).
For `Cc1ccc(NC(=O)c2ccc(S(=O)(=O)NCC3CCCO3)cc2)cc1C` (stereo unspecified), the Potency was “inactive”.
For `Cc1cn(COC/C=C/c2ccccc2)c(=O)[nH]c1=O`, the “activity change, negative = inhibition” value was 0.354% (inactive).
For `COc1ccc(CCC(=O)c2ccc(OC)cc2)cc1`, the “activity change, negative = inhibition” value was 5.47% (inactive).
For `O=c1ccn(Cc2ccccc2Cl)cc1`, the “activity change, negative = inhibition” value was 3.6% (inactive).
For `Cc1cc(NC(=O)COC(=O)COc2ccc(Cl)cc2C)c([N+](=O)[O-])cc1C`, the “activity change, negative = inhibition” value was 14.2% (inactive).
For `NC(=O)C1CCN(C(=O)c2ccc(C(F)(F)F)cc2)CC1`, the “activity change, negative = inhibition” value was -15.4% (inactive).
With `Cc1ccc2[nH]cc(CCNC(=O)C3CCCCC3)c2c1` the “activity change, negative = inhibition” value was -15.9% (inactive).
For `NS(=O)(=O)c1ccc(NC(=O)CSc2nnc3c(n2)[nH]c2ccccc23)cc1`, the “activity change, negative = inhibition” value was 20.7% (inactive).
In the case of `Cn1nc(-c2ccccc2)c(CSc2cccc(Cl)c2)c1Cl`, the “activity change, negative = inhibition” value was -17.6% (inactive).
In the case of `Cc1ccc(NC(=O)COC(=O)C2CC2)cc1S(=O)(=O)N1CCOCC1`, the “activity change, negative = inhibition” value was 8.96% (inactive).
In the case of `O=C(Cc1c(F)cccc1Cl)Nc1ncc([N+](=O)[O-])s1`, the Potency was 16.4 µM (active).
With `Cc1ccccc1NC(=O)Cn1c(=O)n(CC2CCC(C(=O)NCCc3ccccc3)CC2)c(=O)c2ccccc21` (stereo unspecified) the “activity change, negative = inhibition” value was 5.11% (inactive).
For `COc1cc(C(=O)NCC2(c3ccccc3)CCCC2)ccc1OC(C)C`, the “activity change, negative = inhibition” value was -3.66% (inactive).
In the case of `COc1cc2c(C(=O)O)c(C)n(C)c2c2ccccc12`, the “activity change, negative = inhibition” value was -23.7% (inactive).
In the case of `CCc1c(SCCC(=O)O)nc2ccccc2c1C`, the “activity change, negative = inhibition” value was -7.59% (inactive).
For `CSc1ncc(Cl)c(C(=O)Nc2ccc(S(=O)(=O)N3CCCC(C)C3)cc2)n1` (stereo unspecified), the “activity change, negative = inhibition” value was -10.8% (inactive).
With `COc1ccc(NC(=O)CCN2CCN(CCO)CC2)cc1` the “activity change, negative = inhibition” value was 3.24% (inactive).
In the case of `CSc1ncc(Sc2ccccc2)c(C(=O)O)n1`, the “activity change, negative = inhibition” value was 0.799% (inactive).
With `CCc1ccccc1NC(=O)Cn1c(=O)n(CC2CCC(C(=O)NCCc3ccccc3)CC2)c(=O)c2ccccc21` (stereo unspecified) the “activity change, negative = inhibition” value was 15.4% (inactive).
With `Cc1ccc(S(=O)(=O)/N=C(\N)c2ccc(F)cc2)cc1` the “activity change, negative = inhibition” value was 8.96% (inactive).
With `Cc1cc(C)cc(NC(=O)CSc2nc3nccnc3c(=O)n2CCc2c[nH]c3ccccc23)c1` the “activity change, negative = inhibition” value was -0.502% (inactive).
With `CC(C)(CNC(=O)c1ccc(Cl)c(S(=O)(=O)N2CCc3ccccc3C2)c1)N1CCOCC1` the Potency was 13 µM (active).
For `COc1ccc(NC(=O)CSC2=Nc3ccccc3C3=NC(CC(=O)NCc4ccccc4OC)C(=O)N23)cc1Cl` (stereo unspecified), the “activity change, negative = inhibition” value was 7.31% (inactive).
With `Cc1cc(C)cc(OCC(=O)Nc2ccc(N3CCOCC3)cc2N2CCOCC2)c1` the “activity change, negative = inhibition” value was -24.6% (inactive).
In the case of `COc1ccc(C(=O)NC2CC(C)(C)Cc3c2cnn3-c2ccccc2)c(OC)c1` (stereo unspecified), the Potency was 18.4 µM (active).
For `CCOc1ccc(NC(=O)COC(=O)C2CCC(=O)N2)c([N+](=O)[O-])c1` (stereo unspecified), the “activity change, negative = inhibition” value was 3.43% (inactive).
With `COc1cc2nc(NCC(C)c3ccccc3)n3nc(-c4ccccc4)nc3c2cc1OC` (stereo unspecified) the “activity change, negative = inhibition” value was 22% (inactive).
For `N#Cc1nc(Cc2cccc3ccccc23)oc1NCc1ccc2c(c1)OCO2`, the “activity change, negative = inhibition” value was -27.6% (inactive).
In the case of `Cc1n[nH]c(C)c1S(=O)(=O)N1CCCC(C(=O)Nc2ccc(Br)cc2)C1` (stereo unspecified), the Potency was “inactive and 14.6 µM (active)”.
With `Cn1nnnc1SCCCNCc1cccc(OCc2ccc(Cl)cc2)c1` the “activity change, negative = inhibition” value was 16.4% (inactive).
For `COc1ccc(CNC(=O)CCc2c(C)nn(-c3ccc(N4CCCC4)nn3)c2C)cc1`, the “activity change, negative = inhibition” value was 11.6% (inactive).
With `CC1CCc2[nH]c3ccc(C(=O)N(C)CC(=O)Nc4cccc(F)c4)cc3c2C1` (stereo unspecified) the “activity change, negative = inhibition” value was 2.56% (inactive).
For `CCOC(=O)c1cnc(SCC(=O)Nc2cccc(OC)c2)nc1N`, the Potency was 25.9 µM (active).
In the case of `COc1ccc(CCNC(=O)c2ccc(-n3c(C)cc4c3CCCC4)cc2)cc1OC`, the “activity change, negative = inhibition” value was 6.59% (inactive).
In the case of `Cc1ccc(C)c(N2CCN(C(=O)Cn3ncc4c(=O)oc5ccc(C)cc5c43)CC2)c1`, the “activity change, negative = inhibition” value was -1.2% (inactive).
For `COc1ccc(-c2onc(C)c2C)cc1S(=O)(=O)NCc1cccs1`, the “activity change, negative = inhibition” value was -14.2% (inactive).
With `COc1ccccc1CNS(=O)(=O)c1cc(Br)cc2c1N(C(C)=O)C(C)C2` (stereo unspecified) the activity change, negative = inhibition was 1.68% [at 9.27 µM] (inactive).
